Our source for the growth inhibition values is PubChem BioAssay (NCI).

The panel holds about 79,000 compounds, 15% with a hit somewhere; the sample as a whole holds those more often. A number with no mark means an inactive call. The source made the active and inactive calls. Rule as the data show it: active = growth inhibition above about 70%; inactive = the rest.

A short description of assay [1]: NCI Yeast Anticancer Drug Screen. Data for the rad50 strain (AID 155).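 Also: 0% = growth of vehicle-only cultures of the same strain.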 The following applies: S. cerevisiae rad50 strain growth inhibition, hits give high values. Put shortly:
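Growth of the mutant yeast was measured after compound exposure and referenced to vehicle-treated cultures.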

Assay [2] can be described thus: NCI Yeast Anticancer Drug Screen. Data for the mec2-1 strain (AID 157). The following applies: S. cerevisiae mec2-1 strain, hits give high values. Put shortly: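 mec2-1 yeast strain, carrying an alteration in DNA damage repair or cell cycle control, was exposed to compounds; growth inhibition was measured relative to vehicle-treated controls.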
A short description of assay [3]: NCI Yeast Anticancer Drug Screen. Data for the sgs1 mgt1 strain (AID 161).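 Also: 0% = growth of cultures given vehicle only.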 As to conditions: S. cerevisiae sgs1 mgt1 strain, hits give high values. Summed up: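 Yeast cells carrying a defined DNA-repair defect were exposed to test compounds. Growth inhibition was measured relative to vehicle-treated controls.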
Assay [4] in a line: NCI Yeast Anticancer Drug Screen. Data for the cln2 rad14 strain (AID 165).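 Also: 0% = growth equal to vehicle treated cultures.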 The following applies: S. cerevisiae cln2 rad14 strain, hits give high values. Put shortly:
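Yeast carrying cln2 and rad14 alterations (cell cycle control and DNA damage repair) were exposed to compounds. Growth inhibition was measured against vehicle-treated controls.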

The nature of assay [5]: NCI Yeast Anticancer Drug Screen. Data for the bub3 strain (AID 167). As to conditions: S. cerevisiae bub3 mutant strain, hits give high values. Summed up: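 Whole-cell yeast assay. The mutant strain was incubated with compounds, and growth inhibition was determined by comparison with vehicle-treated cells.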
Assay [6] in a line: NCI Yeast Anticancer Drug Screen. Data for the mlh1 rad18 strain (AID 175). The following applies: S. cerevisiae mlh1 rad18 strain growth inhibition, hits give high values. Summed up:
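Growth inhibition of the yeast strain was measured after compound exposure and expressed relative to vehicle-treated controls. The strain carries defined defects in DNA damage repair.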

Where [7] appears, read: at 5.0 µM (retest, dose inferred, filed as 0.5).
Setting [8] is: at 50.0 µM (retest, dose inferred, filed as 5.0).

For `COc1ccc(C2=C(Cl)C(=O)N(c3ccc(C)cc3)C(=O)C2(Cl)Cl)cc1`, the growth inhibition in assay [1] (setting [7]) is 14%; in assay [1] (setting [8]), 59%; in assay [1] (at 50.0 µM), 83.3% (active); in assay [2] (setting [7]) it was -2%; in assay [2] (setting [8]), 36%; in assay [2] (at 50.0 µM), 96.8% (active). Besides, the growth inhibition in assay [3] (setting [7]) is 24%; in assay [3] (setting [8]) it was 83% (active); in assay [3] (at 50.0 µM) it was 94.2% (active); in assay [4] (setting [7]) it was 1%; in assay [4] (setting [8]), 19%; in assay [4] (at 50.0 µM) it was 54.3%. The growth inhibition was -7% in assay [5] (setting [7]); 22% in assay [5] (setting [8]); 76.3% (active) in assay [5] (at 50.0 µM); 12% in assay [6] (setting [7]); 33% in assay [6] (setting [8]); 94% (active) in assay [6] (at 50.0 µM).
With `Oc1ccc(Br)cc1C=Nc1c(NC2CCCCC2)oc2ccc(Br)cc12`, the growth inhibition in assay [1] (setting [7]) is -4%; in assay [1] (setting [8]), 9%; in assay [1] (at 50.0 µM) it was -9.35%; in assay [2] (setting [7]) it was 3%; in assay [2] (setting [8]), -2%; in assay [2] (at 50.0 µM), 39.4%. In addition, the growth inhibition was 11% in assay [3] (setting [7]); 22% in assay [3] (setting [8]); 41.8% in assay [3] (at 50.0 µM); -18% in assay [4] (setting [7]); 0% in assay [4] (setting [8]); 37% in assay [4] (at 50.0 µM). For the same compound, the growth inhibition in assay [5] (setting [7]) is -12%; in assay [5] (setting [8]) it was 43%; in assay [5] (at 50.0 µM), 53.4%; in assay [6] (setting [7]) it was -4%; in assay [6] (setting [8]) it was 29%; in assay [6] (at 50.0 µM), 50.5%.
As to `Nc1nc(-c2ccccn2)cc2cc(Cl)ccc12`, the growth inhibition is 93% (active) in assay [1] (setting [7]); 99% (active) in assay [1] (setting [8]); 3.15% in assay [1] (at 50.0 µM); 92% (active) in assay [2] (setting [7]); 100% (active) in assay [2] (setting [8]); -5.45% in assay [2] (at 50.0 µM). The growth inhibition is 95% (active) in assay [3] (setting [7]); 99% (active) in assay [3] (setting [8]); 7.55% in assay [3] (at 50.0 µM); 88% (active) in assay [4] (setting [7]); 98% (active) in assay [4] (setting [8]); -1.4% in assay [4] (at 50.0 µM). Moreover, the growth inhibition in assay [5] (setting [7]) is 92% (active); in assay [5] (setting [8]), 99% (active); in assay [5] (at 50.0 µM), 8.05%; in assay [6] (setting [7]), 94% (active); in assay [6] (setting [8]), 98% (active); in assay [6] (at 50.0 µM) it was 13.9%.
As for `CC(=O)Nc1ccc(/C=N\NC(=O)c2ccco2)cc1`, the growth inhibition in assay [1] (setting [7]) was -5%; in assay [1] (setting [8]), 4%; in assay [1] (at 50.0 µM) it was -7.6%; in assay [2] (setting [7]), -10%; in assay [2] (setting [8]), -7%; in assay [2] (at 50.0 µM), -2.6%. Moreover, the growth inhibition in assay [3] (setting [7]) was -4%; in assay [3] (setting [8]), 5%; in assay [3] (at 50.0 µM), -1.1%; in assay [4] (setting [7]), -13%; in assay [4] (setting [8]), 1%; in assay [4] (at 50.0 µM) it was -3.1%. The growth inhibition in assay [5] (setting [7]) is -8%; in assay [5] (setting [8]), -12%; in assay [5] (at 50.0 µM), -8.45%; in assay [6] (setting [7]) it was -2%; in assay [6] (setting [8]), -12%; in assay [6] (at 50.0 µM), 0.4%.
Regarding `O=C(O)c1c[nH]c2cc(Cl)ccc2c1=O`, the growth inhibition in assay [1] (setting [7]) was 4%; in assay [1] (setting [8]) it was -5%; in assay [1] (at 50.0 µM), -1.55%; in assay [2] (setting [7]) it was 1%; in assay [2] (setting [8]), 5%; in assay [2] (at 50.0 µM), -20.9%. The growth inhibition in assay [3] (setting [7]) is -8%; in assay [3] (setting [8]), -3%; in assay [3] (at 50.0 µM), -22.1%; in assay [4] (setting [7]), 2%; in assay [4] (setting [8]), 1%; in assay [4] (at 50.0 µM) it was 90.9% (active). The growth inhibition is 1% in assay [5] (setting [7]); -2% in assay [5] (setting [8]); -19.8% in assay [5] (at 50.0 µM); -1% in assay [6] (setting [7]); -4% in assay [6] (setting [8]); 12.2% in assay [6] (at 50.0 µM).
For the compound `COc1ccc(-c2csc(C)n2)cc1OC`, the growth inhibition was 5% in assay [1] (setting [7]); 1% in assay [1] (setting [8]); 21.4% in assay [1] (at 50.0 µM); 2% in assay [2] (setting [7]); 4% in assay [2] (setting [8]); 3.35% in assay [2] (at 50.0 µM). The growth inhibition in assay [3] (setting [7]) was 1%; in assay [3] (setting [8]) it was 7%; in assay [3] (at 50.0 µM), 16.1%; in assay [4] (setting [7]), 3%; in assay [4] (setting [8]), -3%; in assay [4] (at 50.0 µM), 30.3%. Moreover, the growth inhibition in assay [5] (setting [7]) was 0%; in assay [5] (setting [8]), 9%; in assay [5] (at 50.0 µM) it was 0.25%; in assay [6] (setting [7]) it was 2%; in assay [6] (setting [8]), 11%; in assay [6] (at 50.0 µM) it was 8.5%.
Regarding `O=C(Nc1ccc(Cl)c(Cl)c1)Nc1cc(Cl)ccc1Oc1ccc(Cl)cc1S(=O)(=O)O`, the growth inhibition in assay [1] (setting [7]) was 52%; in assay [1] (setting [8]), 97% (active); in assay [1] (at 50.0 µM) it was 90.5% (active); in assay [2] (setting [7]), 32%; in assay [2] (setting [8]), 99% (active); in assay [2] (at 50.0 µM), 93.5% (active). Also, the growth inhibition was 55% in assay [3] (setting [7]); 99% (active) in assay [3] (setting [8]); 93.6% (active) in assay [3] (at 50.0 µM); 35% in assay [4] (setting [7]); 99% (active) in assay [4] (setting [8]); 92.2% (active) in assay [4] (at 50.0 µM). The growth inhibition is 43% in assay [5] (setting [7]); 99% (active) in assay [5] (setting [8]); 92.5% (active) in assay [5] (at 50.0 µM); 61% in assay [6] (setting [7]); 98% (active) in assay [6] (setting [8]); 91% (active) in assay [6] (at 50.0 µM).
Consider `COc1ccc2nc3cc(Cl)ccc3c(NCCC[N+](C)(C)CCCCCCCCCC[N+](C)(C)CCCNc3c4ccc(Cl)cc4nc4ccc(OC)cc34)c2c1`, for which the growth inhibition was 44% in assay [1] (setting [7]); 98% (active) in assay [1] (setting [8]); 96% (active) in assay [1] (at 50.0 µM); 22% in assay [2] (setting [7]); 98% (active) in assay [2] (setting [8]); 88.3% (active) in assay [2] (at 50.0 µM). Also, the growth inhibition is 29% in assay [3] (setting [7]); 98% (active) in assay [3] (setting [8]); 95.8% (active) in assay [3] (at 50.0 µM); 24% in assay [4] (setting [7]); 94% (active) in assay [4] (setting [8]); 55.8% in assay [4] (at 50.0 µM). Moreover, the growth inhibition in assay [5] (setting [7]) is 21%; in assay [5] (setting [8]) it was 98% (active); in assay [5] (at 50.0 µM) it was 6.45%; in assay [6] (setting [7]) it was 41%; in assay [6] (setting [8]), 99% (active); in assay [6] (at 50.0 µM) it was 96.2% (active).
On to `COC(=O)c1nc(N)nc(C(=O)OC)c1C(=O)c1ccccc1`, for which the growth inhibition in assay [1] (setting [7]) is 0%; in assay [1] (setting [8]), 21%; in assay [1] (at 50.0 µM) it was -32.9%; in assay [2] (setting [7]), 22%; in assay [2] (setting [8]), -5%; in assay [2] (at 50.0 µM) it was -13.3%. Further, the growth inhibition is 30% in assay [3] (setting [7]); 20% in assay [3] (setting [8]); -29.4% in assay [3] (at 50.0 µM); -13% in assay [4] (setting [7]); 1% in assay [4] (setting [8]); 42.7% in assay [4] (at 50.0 µM). In addition, the growth inhibition in assay [5] (setting [7]) was -3%; in assay [5] (setting [8]) it was 0%; in assay [5] (at 50.0 µM), -24.6%; in assay [6] (setting [7]) it was -2%; in assay [6] (setting [8]) it was -5%; in assay [6] (at 50.0 µM), 0%.
